Results published in PubChem BioAssay (EPA / NIEHS).
“And” between values parts separate entries of the source, which are not always exact repeats. Equal entries are not always repeated. The source made the active and inactive calls. The calls were made as follows: active = hit-call score of the fitted dose curve at least 0.9, where 1 is the maximum; inactive = score below 0.9.

Columns and labels:
[1] = ATG_CRE_CIS: Attagene CIS-FACTORIAL HepG2 Assay for human cAMP Responsive Element (CRE) binding protein 3 (AID 2282926); details: HepG2 CRE cis-reporter, Attagene multiplexed mRNA; actives raise or lower the signal
Method in brief: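 HepG2 cells transiently transfected with cis-element-driven multiple reporter transcription units; CRE reporter mRNA measured 24 h after dosing by RT-PCR, 6-FAM labelling, HpaI digestion and capillary electrophoresis. Bidirectional fit versus DMSO baseline.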

[2] = molecular target: CCAAT/enhancer-binding protein beta (Homo sapiens) (UniProt P17676); assay: ATG_C_EBP_CIS: Attagene CIS-FACTORIAL HepG2 Assay for human CCAAT/Enhancer Binding Protein (C/EBP) beta (AID 2282927); details: HepG2 Attagene cis-factorial transcription factor reporter; actives raise or lower the signal
Method in brief: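 Endogenous C/EBPb-driven reporter transcripts measured in transfected human HepG2 cells at 24 h via RT-PCR and capillary electrophoresis of labelled fragments. Activity fitted in both directions relative to DMSO baseline.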

[3] = ATG_CMV_CIS: Attagene CIS-FACTORIAL HepG2 Assay for human CMV (Internal Marker) (AID 2282928); details: HepG2 CMV promoter reporter, transcription factor profiling; actives raise or lower the signal;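 also: endpoint acts as a background internal control marker rather than a target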
Method in brief: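 Cell system: HepG2, transiently transfected multiple reporter units under cis promoters. Exposure: 24 h. Detection: RT-PCR, FAM labeling, HpaI digestion, capillary electrophoresis. Analysis: bidirectional, DMSO baseline.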

[4] = ATG_DR4_LXR_CIS: Attagene CIS-FACTORIAL HepG2 Assay for human Liver X Receptor (LXR), DR4 submotif (AID 2282929); details: HepG2 Attagene DR4 cis-reporter, mRNA transcription; actives raise or lower the signal
Method in brief: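 Measures endogenous transcription factor activity via a DR4-driven reporter transcript in human HepG2 cells. Compounds incubated 24 h; mRNA quantified by RT-PCR and capillary electrophoresis, analysed as gain or loss of signal versus DMSO.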

[5] = molecular target: Aryl hydrocarbon receptor (Homo sapiens) (UniProt P35869); assay: ATG_Ahr_CIS: Attagene CIS-FACTORIAL HepG2 Assay for human Aryl Hydrocarbon Receptor (Ahr) (AID 2282930); details: HepG2 AhR cis-factorial reporter transcription; actives raise or lower the signal
Method in brief: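 Reporter mRNA levels, quantified by RT-PCR and fluorescent capillary electrophoresis, reflect endogenous AhR transcriptional activity in HepG2 cells carrying transfected cis-promoter reporter constructs. Readout at 24 h post-dose; gain or loss fitted against DMSO baseline.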

[6] = ATG_AP_1_CIS: Attagene CIS-FACTORIAL HepG2 Assay for human Activator Protein 1 (AP-1) (AID 2282931); details: HepG2 Attagene cis-factorial AP-1 reporter mRNA; actives raise or lower the signal
Method in brief: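 Bidirectional concentration-response fitting against DMSO controls. Underlying signal: reporter mRNA from cis-promoter constructs in transiently transfected HepG2, measured after 24 h by RT-PCR and capillary electrophoresis.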

[7] = ATG_AP_2_CIS: Attagene CIS-FACTORIAL HepG2 Assay for human Activator Protein 2 (AP-2) (AID 2282932); details: HepG2 AP-2 cis-reporter, Attagene transcription factor profiling; actives raise or lower the signal
Method in brief: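 Step one: transient transfection of HepG2 with reporter transcription units. Step two: 24 h chemical exposure. Step three: RNA extraction, RT-PCR, labelled fragment analysis by capillary electrophoresis; DMSO serves as baseline.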

[8] = ATG_BRE_CIS: Attagene CIS-FACTORIAL HepG2 Assay for human Bone Morphogenetic Protein (BMP) Response Element (BRE) (AID 2282933); details: HepG2 BMP response element reporter, Attagene transcription factor profiling; actives raise or lower the signal
Method in brief: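 Fluorescence-labelled reporter cDNA fragments, separated by capillary electrophoresis, gave the signal for this component of a 52-readout multiplex. HepG2 cells were transfected, exposed to chemicals for 24 h, and compared with DMSO using bidirectional fitting.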

[9] = molecular target: Retinoic acid receptor alpha (Homo sapiens) (UniProt P10276); assay: ATG_DR5_RAR_CIS: Attagene CIS-FACTORIAL HepG2 Assay for human Retinoic Acid Receptor Alpha (RARE), DR5 submotif (AID 2282934); details: HepG2 Attagene cis-factorial RARE DR5 reporter, mRNA; actives raise or lower the signal;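 as to AC50: reporter responds to endogenous RAR alpha beta and gamma in HepG2 not RARA alone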
Method in brief: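 Reporter transcripts from a DR5-regulated unit, measured via RT-PCR plus capillary electrophoresis, reflect endogenous RAR activity in transiently transfected human HepG2 liver cells. Exposure lasted 24 h; gain or loss of signal scored against DMSO.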

[10] = APR_HepG2_CellLoss_72hr: Apredica 72-hour HepG2 Assay for Cell Loss (AID 2282915); details: high-content imaging
Method in brief: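 Cell number comes from Hoechst 33342-labelled nuclei, imaged at 20x after 3.7% formaldehyde fixation. Dosing was 0.39–200 uM, ten concentrations in duplicate, 0.5% DMSO final, for 72 h. Bidirectional fit relative to DMSO baseline.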

[11] = APR_HepG2_P-H2AX_72hr: Apredica 72-hour HepG2 Assay for H2AX Phosphorylation (AID 2282916); details: imaging, actives raise or lower the signal;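 also: phospho-histone H2A.x immunostain intensity per cell marking DNA damage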
Method in brief: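 Following 72 hr treatment with 0.39–200 uM compound, HepG2 cells were formaldehyde-fixed, permeabilized and stained for phospho-H2A.x; signal was measured by high-content imaging and fitted bidirectionally against DMSO controls.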

[12] = APR_HepG2_MitoticArrest_72hr: Apredica 72-hour HepG2 Assay for Mitotic Arrest (AID 2282918); details: high-content imaging, actives raise or lower the signal
Method in brief: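 HepG2 cells treated 72 h at 0.39–200 uM, 0.5% DMSO final; formaldehyde-fixed, stained with Hoechst 33342 and phospho-histone H3 antibody, imaged by high-content fluorescence; bidirectional fit versus DMSO.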

[13] = APR_HepG2_P-H2AX_24hr: Apredica 24-hour HepG2 Assay for H2AX Phosphorylation (AID 2282920); details: high-content imaging, actives raise or lower the signal
Method in brief: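 HepG2 cells dosed 24 h at 0.39–200 uM (10 points, duplicate, 0.5% DMSO final). Formaldehyde-fixed and permeabilized, then immunostained for phospho-H2A.x with Hoechst. Fluorescence quantified by high-content imaging, fitted bidirectionally versus DMSO.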

[14] = APR_HepG2_StressKinase_72hr: Apredica 72-hour HepG2 Assay for Stress Kinase (AID 2282921); details: HepG2 stress kinase (phospho-c-Jun) imaging, actives raise or lower the signal
Method in brief: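 Fluorescence intensity of Cy3-tagged anti-phospho-c-Jun antibody, quantified per cell from Hoechst-defined nuclei across six images per well, served as the read-out following 72 h exposure (0.39–200 uM, 0.5% v/v DMSO).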

[15] = APR_HepG2_p53Act_72hr: Apredica 72-hour HepG2 Assay for p53 Activation (AID 2282923); details: high-content imaging, actives raise or lower the signal;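 also: average cellular p53 protein immunofluorescence intensity in HepG2 cells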
Method in brief: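 HepG2 monolayers receive test compounds in duplicate at ten concentrations (0.39 through 200 uM) for 72 hr. They are then formaldehyde-fixed, antibody-labelled for p53, Hoechst-stained and imaged, with activity fitted bidirectionally versus DMSO.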

[16] = APR_HepG2_NuclearSize_72hr: Apredica 72-hour HepG2 Assay for Nuclear Size (AID 2282925); details: high-content imaging, actives raise or lower the signal
Method in brief: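 HepG2; cpd 0.39–200 uM, 10 conc, duplicate; 72 h; DMSO 0.5% v/v; fix 3.7% formaldehyde 30 min RT; Triton permeabilization; Hoechst 2 ug/mL; HCS imaging 20x; nuclear diameter; gain/loss fit vs DMSO.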

Measured: AC50

Retinoic acid receptor alpha (Homo sapiens), sequence (P10276 whole entry, looked up): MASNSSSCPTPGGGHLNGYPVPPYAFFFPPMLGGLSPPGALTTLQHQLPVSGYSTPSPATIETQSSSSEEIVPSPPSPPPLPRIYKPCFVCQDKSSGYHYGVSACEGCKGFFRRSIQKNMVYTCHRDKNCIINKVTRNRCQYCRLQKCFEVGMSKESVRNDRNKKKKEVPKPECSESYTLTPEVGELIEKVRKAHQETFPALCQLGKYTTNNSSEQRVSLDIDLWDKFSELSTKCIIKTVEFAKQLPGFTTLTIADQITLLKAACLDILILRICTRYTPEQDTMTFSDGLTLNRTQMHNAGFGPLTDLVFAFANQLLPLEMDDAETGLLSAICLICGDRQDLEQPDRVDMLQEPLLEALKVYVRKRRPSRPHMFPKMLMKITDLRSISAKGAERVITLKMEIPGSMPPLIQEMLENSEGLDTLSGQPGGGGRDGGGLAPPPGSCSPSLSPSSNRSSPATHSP
Aryl hydrocarbon receptor (Homo sapiens), sequence (P35869 whole entry, looked up): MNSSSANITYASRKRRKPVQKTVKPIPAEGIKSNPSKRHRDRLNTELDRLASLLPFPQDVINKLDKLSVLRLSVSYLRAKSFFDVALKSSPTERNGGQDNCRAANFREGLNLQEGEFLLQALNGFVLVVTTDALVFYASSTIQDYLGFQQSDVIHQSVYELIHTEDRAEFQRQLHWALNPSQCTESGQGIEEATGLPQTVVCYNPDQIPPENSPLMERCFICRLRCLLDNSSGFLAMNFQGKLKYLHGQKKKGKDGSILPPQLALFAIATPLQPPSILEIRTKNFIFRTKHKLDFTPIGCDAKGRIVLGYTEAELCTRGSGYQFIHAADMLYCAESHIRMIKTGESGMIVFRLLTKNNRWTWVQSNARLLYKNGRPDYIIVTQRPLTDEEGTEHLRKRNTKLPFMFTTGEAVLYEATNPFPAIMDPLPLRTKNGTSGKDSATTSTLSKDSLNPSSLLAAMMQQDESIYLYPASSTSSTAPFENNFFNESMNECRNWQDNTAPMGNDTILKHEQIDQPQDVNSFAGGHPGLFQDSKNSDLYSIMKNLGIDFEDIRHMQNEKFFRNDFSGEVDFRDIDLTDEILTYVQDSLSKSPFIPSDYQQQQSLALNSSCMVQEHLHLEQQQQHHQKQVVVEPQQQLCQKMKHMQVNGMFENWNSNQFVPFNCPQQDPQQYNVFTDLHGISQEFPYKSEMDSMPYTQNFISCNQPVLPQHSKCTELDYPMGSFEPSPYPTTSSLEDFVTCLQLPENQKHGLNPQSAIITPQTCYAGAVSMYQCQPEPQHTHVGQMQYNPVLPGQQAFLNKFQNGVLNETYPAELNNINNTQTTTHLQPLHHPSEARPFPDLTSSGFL
CCAAT/enhancer-binding protein beta (Homo sapiens), sequence (P17676 whole entry, looked up, the tested form may be a part): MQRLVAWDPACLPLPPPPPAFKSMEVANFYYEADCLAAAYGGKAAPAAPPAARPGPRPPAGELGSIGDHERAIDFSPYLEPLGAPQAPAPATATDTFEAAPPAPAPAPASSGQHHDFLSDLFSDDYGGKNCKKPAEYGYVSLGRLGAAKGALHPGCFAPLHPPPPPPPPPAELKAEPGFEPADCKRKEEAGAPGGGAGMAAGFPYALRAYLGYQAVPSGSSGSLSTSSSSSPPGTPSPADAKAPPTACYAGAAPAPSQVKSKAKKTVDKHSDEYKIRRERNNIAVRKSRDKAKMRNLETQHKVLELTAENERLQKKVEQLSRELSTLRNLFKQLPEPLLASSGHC

CCOC(=O)c1ccccc1N
inactive: [1] | [2] | [3] | [4] | [5] | [6] | [7] | [8] | [9]

O=NN1CCCC1
inactive: [1] | [2] | [3] | [4] | [5] | [6] | [7] | [8] | [9]

CCOP(=S)(S)OCC
inactive: [1] | [2] | [3] | [4] | [5] | [6] | [7] | [8] | [9]

CC(C)(C)c1ccc(O)cc1
active: [3] 100 µM | [8] 58.1 µM
inactive: [10] | [11] | [12] | [13] | [14] | [15] | [2] | [4] | [5] | [7]

CCOP(=S)(OCC)SCS(=O)(=O)CC
inactive: [1] | [2] | [3] | [4] | [5] | [6] | [7] | [8] | [9]

CCOP(=S)(NC(C)C)Oc1ccccc1C(=O)OC(C)C (stereo not given)
inactive: [1] | [2] | [3] | [5] | [6] | [7] | [8] | [9]
active: [4] 26.5 µM

NNC(N)=S
inactive: [1] | [2] | [3] | [4] | [5] | [6] | [7] | [8] | [9]

CCCCc1ccc(O)cc1
inactive: [1] | [2] | [4] | [5] | [7] | [8] | [9]
active: [3] 71.4 µM | [6] 148 µM

O=C(O)C1C(C(=O)O)C2(Cl)C(Cl)=C(Cl)C1(Cl)C2(Cl)Cl (stereo not given)
inactive: [10] | [11] | [13] | [14] | [15] | [16] | [1] | [3] | [4] | [5] | [6] | [7] | [8]

O=C(O)C(F)(F)C(F)(F)C(=O)O
inactive: [1] | [2] | [3] | [4] | [5] | [6] | [7] | [8] | [9]

O=c1ssc(Cl)c1Cl
inactive: [3] | [5] | [6] | [7] | [8] | [9]
active: [1] 50.9 µM | [2] 53.4 µM | [4] 52.7 µM

CO/N=C(/C(=O)OC)c1ccccc1COc1ccccc1C
active: [3] 23.2 µM | [5] 22.9 µM | [6] 8.54 µM | [8] 27.7 µM | [9] 5.62 µM
inactive: [1] | [2] | [4] | [7]

Nc1ccc(Sc2ccc(N)cc2)cc1
active: [5] 19.4 µM
inactive: [1] | [2] | [3] | [4] | [6] | [7] | [8] | [9]

Cc1ccc(C(=O)Cl)cc1
inactive: [1] | [2] | [3] | [4] | [5] | [6] | [7] | [8] | [9]

C/C(=N\NC(=O)Nc1cc(F)cc(F)c1)c1ncccc1C(=O)O
active: [5] 57.2 µM and 46.1 µM
inactive: [1] | [2] | [3] | [4] | [6] | [7] | [8]

O=C(O)C(F)(F)OC(F)(F)C(F)(F)OC(F)(F)C(=O)O
inactive: [1] | [2] | [3] | [4] | [5] | [6] | [7] | [8] | [9]

COP(=O)(CCC(=O)NCO)OC
inactive: [1] | [2] | [3] | [4] | [5] | [6] | [7] | [8] | [9]

Clc1ccc(Oc2ccccc2)cc1
inactive: [1] | [2] | [3] | [4] | [5] | [6] | [7] | [8] | [9]

CC(O)C(F)(F)C(F)(F)F (stereo not given)
inactive: [1] | [2] | [3] | [4] | [5] | [6] | [7] | [8] | [9]

FC(F)(F)c1ccc(Cl)cc1
inactive: [1] | [2] | [3] | [4] | [5] | [6] | [7] | [8] | [9]

CCOP(=O)(O)C(N)=O
inactive: [1] | [2] | [3] | [4] | [5] | [6] | [7] | [8] | [9]
